Experimental data reported in PubChem BioAssay AID1259313 (Sanford-Burnham Center for Chemical Genomics, 2017).
Out of some 340,000 compounds screened, about 8,500 (2.5%) were called active.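 The calls were made as follows: active = melting temperature shift of at least 10% of the positive control shift, at one fixed dose; inactive = the rest.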 Only a selection was taken, and actives are over-represented in it overall.

Test system: Glutamate receptor ionotropic, NMDA 3A (GRIN3A) ligand-binding domain
Experiment: binders of NR3A ligand-binding domain, primary screen, biophysical, differential scanning fluorimetry, uHTS (AID 1259313)
Settings: NR3A LBD differential scanning fluorimetry, at 25 µM, stronger effect = higher value, 0% = protein alone, 100% = glycine-bound protein

| SMILES | Tm shift relative to glycine control |
| --- | --- |
| O=C(NCCS(=O)(=O)N1CCN(c2ccccc2F)CC1)c1ccc(Br)o1 | 121% (active) |
| CCN(CC)Cc1c(C(=O)OC)nnn1-c1nonc1N | -0.56% (inactive) |
| COc1ccc(Br)cc1/C=N/Nc1ccc(Cl)c(C(=O)O)c1 | -7.4% (inactive) |
| C/C(=N\N)c1c(-c2ccccc2)c2cc(Br)ccc2[nH]c1=O | -2.09% (inactive) |
| CCC(C)n1[nH]c(=O)cc1N (centres undefined) | -2.66% (inactive) |
| O=C(O)c1ccc([N+](=O)[O-])cc1Sc1ccsc1 | 1.67% (inactive) |
| Cc1ccsc1C1C(C#N)=C(N)OC2=C1C(=O)CC(C)(C)C2 (centres undefined) | -2.21% (inactive) |
| COc1ccc(S(=O)(=O)N2CCOCC2)cc1NC(=O)CSc1nnc(NC2CC2)s1 | 1.84% (inactive) |
| COc1ccc(C)cc1N(C(=O)Cn1nnc(-c2ccc(C)o2)n1)C(C(=O)NC1CCCC1)c1ccncc1 (centres undefined) | 0.19% (inactive) |
| CC(NC(=O)c1ccccc1SCC(=O)N1CCCC1)c1ccccc1 (centres undefined) | 1.13% (inactive) |
| Cc1ccc(CNC(=O)CCNS(=O)(=O)c2ccc(Br)s2)cc1 | 0.52% (inactive) |
| Cc1cc(C)c(C)c(S(=O)(=O)N2CCN(C(=O)c3ccc4c(=O)n5c(nc4c3)CCC5)CC2)c1C | -1.83% (inactive) |
| Cc1nc(SCc2ccc(F)cc2)c([N+](=O)[O-])[nH]1 | 13.7% (active) |
| CCOC(=O)c1c(C)[nH]c(C2=NNC(=NC(C)COC)SC2)c1C (centres undefined) | -1.92% (inactive) |
| COc1cc(NC(=O)c2cncc(-c3ccc(C#N)cc3)c2)cc(C(=O)Nc2cccc(C(F)(F)F)c2)c1 | -1.27% (inactive) |
| CC(c1ccccn1)N(CCN(C)C)C(=S)Nc1ccccc1F (centres undefined) | 0% (inactive) |
| NS(=O)(=O)c1ccc(CCNC(=O)CCCn2c(SCC(=O)N3CCCC3)nc3ccsc3c2=O)cc1 | -0.96% (inactive) |
| Cc1c(C(=O)Nc2cccc(Cl)c2)cn2c(nc3ccccc32)c1C#N | 24.6% (active) |
| NC(=O)c1ccc(NC(=O)COC(=O)c2c3c(nc4ccccc24)/C(=C\c2ccc4c(c2)OCO4)CCC3)cc1 | 31.8% (active) |
| O=C(Nc1ccccc1)c1ccc2nsnc2c1 | 1.64% (inactive) |

| SMILES | Tm shift relative to glycine control |
| --- | --- |
| CCOc1ccccc1Oc1cn[nH]c1-c1ccc(OC)cc1O | -4.92% (inactive) |
| O=C(NCc1cccs1)c1ccc(CS(=O)Cc2ccccc2Cl)o1 (centres undefined) | 0.47% (inactive) |
| CSc1cccc(NC(=S)N(C(C)C)C(C)c2ccccn2)c1 (centres undefined) | 13.8% (active) |
| COc1ccc(S(=O)(=O)Nc2ccc(O)c(Sc3nc4ccccc4s3)c2)cc1 | 11.6% (active) |
| CN(C)S(=O)(=O)c1ccc(C(=O)NCC2(N3CCOCC3)CCCCC2)cc1 | -0.34% (inactive) |
| COc1cc(C#Cc2ccc3cc(CCCO)oc(=O)c3c2)cc(OC)c1 | -0.81% (inactive) |
| O=P(O)(CP(=O)(c1ccccc1)c1ccccc1)c1ccccc1O | -4.72% (inactive) |
| Cc1cc(Cl)ccc1N1C(=O)CC(SCCC(=O)O)C1=O (centres undefined) | 2.57% (inactive) |
| O=C(Cc1ccc(S(=O)(=O)N2CCCC2)s1)NC1CCCCCC1 | -3.8% (inactive) |
| Cc1cc2c(cc1C)[n+](C)cn2CC(O)COCC1CC=CCC1 (centres undefined) | 11.6% (active) |
| CCN(CC)C(=O)Oc1ccc(OC(=O)N(CC)CC)cc1 | -0.08% (inactive) |
| O=C(COC(=O)/C=C/c1cccc(Cl)c1)NCCc1ccccc1 | 0.53% (inactive) |
| CC(C)C(=O)Nc1cccc(NC(=O)c2ccc([N+](=O)[O-])cc2Cl)c1 | -1.57% (inactive) |
| CC(C)c1ccc(Nc2ncccc2C#N)cc1 | -9.92% (inactive) |
| O=C1CC(Cc2ccccc2)C(=O)N1c1ccc(Cl)cn1 (centres undefined) | 1.69% (inactive) |
| COc1ccccc1-c1nnc(NC(=O)c2ccc3ncsc3c2)o1 | -3.33% (inactive) |
| CC1=C(C(=O)Nc2ccccc2)C(c2cccs2)C(C#N)=C(SCC#N)N1 (centres undefined) | -11.3% (inactive) |
| O=C(Cn1c(-c2ccc(Cl)cc2)noc1=O)N1CCN(c2ccccc2F)CC1 | -0.09% (inactive) |
| COC(CNC(=O)Cn1ncc2ccsc2c1=O)OC | -0.44% (inactive) |
| COc1ccc(CCNC2=C(Cl)C(=O)N(Cc3ccccc3)C2=O)cc1OC | 2.81% (inactive) |

| SMILES | Tm shift relative to glycine control |
| --- | --- |
| Cc1cc(Nc2ccc(Br)cc2)nc2ccccc12 | 45.6% (active) |
| Cc1cc(/C=N/n2cnnc2)c(C)n1-c1ccc2ncccc2c1 | -0.4% (inactive) |
| CCNc1nc(NC(C)C)nc(N2CC(=O)N(CC(=O)OCC)C2=N)n1 | -4.17% (inactive) |
| CC(C)=CCc1ccc(O)c(=O)cc1C(C)C | -5.18% (inactive) |
| C=C1c2cccc(OC)c2O[C@H](C(=O)OCC)[C@@H]1CCCCCC | 19.5% (active) |
| Cc1cccc(Nc2nc(NCCO)nc(N3CCCC3)n2)c1 | -4.68% (inactive) |
| O=C(NCc1ccccc1)[C@H]1C[C@@H]1[C@H](NP(=O)(c1ccccc1)c1ccccc1)c1ccccc1 | -1.54% (inactive) |
| COc1ccc(NC(=O)C2=CC(c3ccc(OC)c(OC)c3)=NS(=O)(=O)N2C)cc1 | -11.9% (inactive) |
| Oc1ccc(-c2nnc(Nc3ccccc3)c3ccccc23)cc1 | -0.38% (inactive) |
| CCC1(c2ccccc2)NC(=O)N(CC(=O)Nc2ccccc2C(=O)NC2CCCC2)C1=O (centres undefined) | 0.96% (inactive) |
| COc1ccc(/C=C2/C(=O)N(c3ccccc3)N=C2C)c(OC)c1 | -4.6% (inactive) |
| COc1cccc(NC(=O)CN(C)C(=O)Cc2ccc(Cl)cc2Cl)c1 | -0.7% (inactive) |
| Cc1noc(C)c1-c1ccc2ncnc(NC(C)c3ccco3)c2c1 (centres undefined) | -0.81% (inactive) |
| CCCN(CCC)c1c([N+](=O)[O-])c(=O)oc2ccccc12 | -4.15% (inactive) |
| CCOc1ccc(NC(=O)CCS(=O)(=O)c2ccc3c(c2)CCCN3C(=O)CC)cc1 | -2.2% (inactive) |
| COc1ccc(NS(=O)(=O)c2ccc(NC(=S)NC(=O)/C=C/c3ccc(C)cc3)cc2)nn1 | -7.2% (inactive) |
| OCCCNc1nccc(-c2cc(Nc3cccc(Cl)c3)ncn2)n1 | 21.3% (active) |
| O=C(Nc1cccc(-c2cccc(Cl)c2)c1)C1CCN(C2CCC2)CC1 | -0.08% (inactive) |
| CC1CN(/C=C/C(=O)C(F)(F)F)CC(C)O1 (centres undefined) | 0.33% (inactive) |
